For seven compounds, outcome and AC50 results are on record in PubChem BioAssay (EPA / NIEHS).

The structures appear in SMILES notation. Active and inactive are the calls of the source. How the source made its calls: active means hit-call score of the fitted dose curve at least 0.9, where 1 is the maximum; inactive means score below 0.9.

Read-out in test [1]: TIMP metallopeptidase inhibitor 1 (TIMP1), TIMP1 (gene 7076)
The test is described as follows: BSK_hDFCGF_TIMP1: BioMAP Diversity Plus: hDFCGF Assay for TIMP metallopeptidase inhibitor 1 (TIMP1) Biomarker Activity (AID 2283062). Conditions: primary human foreskin fibroblasts; actives raise or lower the signal. An outline of the steps:
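Primary human foreskin fibroblasts in the hDFCGF system were dosed with compound for 24 h, then TIMP-1 was measured by ELISA. Activity was fitted bidirectionally relative to DMSO control; parallel SRB staining assessed cytotoxicity.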

Read-out in test [2]: Monokine induced gamma interferon (MIG), CXCL9 (gene 4283)
Put plainly: BSK_hDFCGF_MIG: BioMAP Diversity Plus: hDFCGF Assay for Monokine induced gamma interferon (MIG) Biomarker Activity (AID 2283063). Conditions: primary human foreskin fibroblasts; actives raise or lower the signal. Summed up:
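ELISA read-out of MIG from primary human dermal fibroblasts 24 h post-dosing. Gain or loss of signal fitted bidirectionally, DMSO as baseline.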

Read-out in test [3]: Matrix Metallopeptidase 1 (MMP1), MMP1 (gene 4312)
The test is described as follows: BSK_hDFCGF_MMP1: BioMAP Diversity Plus: hDFCGF Assay for Matrix Metallopeptidase 1 (MMP1) Biomarker Activity (AID 2283064). Conditions: primary human foreskin fibroblasts; actives raise or lower the signal. Summed up: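 ELISA read-out of MMP1 from human foreskin fibroblasts (primary skin cells), 24 h post-dose. Gain or loss of signal was fitted bidirectionally versus DMSO negative control; cytotoxicity was checked by SRB in parallel cultures.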

Read-out in test [4]: Vascular cell adhesion molecule 1 (VCAM1), VCAM1 (gene 7412)
Put plainly: BSK_hDFCGF_VCAM1: BioMAP Diversity Plus: hDFCGF Assay for Vascular cell adhesion molecule 1 (VCAM1) Biomarker Activity (AID 2283065).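 On AC50: VCAM-1 protein level quantified by ELISA after 24 h chemical exposure.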 Conditions: primary human foreskin fibroblasts; actives raise or lower the signal. An outline of the steps:
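Primary human foreskin fibroblasts (hDFCGF system) were dosed with chemical and VCAM-1 was measured by ELISA 24 h later. Bidirectional curve fitting used DMSO as negative control and activity baseline.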

Read-out in test [5]: Plasminogen activator inhibitor-1 (PAI1), SERPINE1 (gene 5054)
Put plainly: BSK_hDFCGF_PAI1: BioMAP Diversity Plus: hDFCGF Assay for Plasminogen activator inhibitor-1 (PAI1) Biomarker Activity (AID 2283066). Particulars: primary human foreskin fibroblasts; actives raise or lower the signal. Summed up:
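PAI-1 levels in human dermal foreskin fibroblasts were quantified by ELISA 24 h after dosing, with gain or loss analysed against DMSO. Overt cytotoxicity was checked by sulforhodamine B total-protein staining in parallel cultures.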

Read-out in test [6]: Intercellular Adhesion Molecule 1 (ICAM1), ICAM1 (gene 3383)
The test is described as follows: BSK_KF3CT_ICAM1: BioMAP Diversity Plus: KF3CT Assay for Intercellular Adhesion Molecule 1 (ICAM1) Biomarker Activity (AID 2283067). Conditions: primary human keratinocytes with fibroblasts; actives raise or lower the signal. An outline of the steps:
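Human keratinocyte plus foreskin fibroblast primary co-culture was exposed to chemical for 24 h. ICAM-1 was then quantified by ELISA, and the data were fit bidirectionally against DMSO as the negative control and baseline.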

Read-out in test [7]: Interleukin-1 alpha (IL1a), IL1A (gene 3552)
The test is described as follows: BSK_KF3CT_IL1a: BioMAP Diversity Plus: KF3CT Assay for Interleukin-1 alpha (IL1a) Biomarker Activity (AID 2283070). Particulars: primary human keratinocytes with fibroblasts; actives raise or lower the signal. An outline of the steps:
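Primary skin co-culture (keratinocytes, foreskin fibroblasts), 24 h exposure; ELISA for IL-1a; bidirectional curve fit vs DMSO.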

Read-out in test [8]: Transforming growth factor beta 1 (TGFb1), TGFB1 (gene 7040)
The test is described as follows: BSK_KF3CT_TGFb1: BioMAP Diversity Plus: KF3CT Assay for Transforming growth factor beta 1 (TGFb1) Biomarker Activity (AID 2283072). Particulars: primary human keratinocytes with fibroblasts; actives raise or lower the signal. An outline of the steps: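 ELISA quantifies TGF-b1 at 24 h post-dose in a primary human skin co-culture of keratinocytes and fibroblasts, with gain or loss judged against DMSO. Parallel SRB total-protein staining flags overt cytotoxicity.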

Read-out in test [9]: C-C motif chemokine 2 (Homo sapiens) (UniProt P13500)
The test is described as follows: BSK_KF3CT_MCP1: BioMAP Diversity Plus: KF3CT Assay for Monocyte Chemoattractant Protein 1 (MCP1/CCL2) Biomarker Activity (AID 2283073). Particulars: primary human keratinocytes with fibroblasts; actives raise or lower the signal. Summed up:
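Human keratinocyte plus foreskin fibroblast primary co-culture exposed to chemical for 24 h. MCP-1 levels measured by ELISA. Bidirectional curve fitting relative to DMSO negative control as baseline.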

Read-out in test [10]: urokinase plasminogen activator (uPA), PLAU (gene 5328)
The test is described as follows: BSK_KF3CT_uPA: BioMAP Diversity Plus: KF3CT Assay for urokinase plasminogen activator (uPA) Biomarker Activity (AID 2283075). Particulars: primary human keratinocytes with fibroblasts; actives raise or lower the signal. An outline of the steps: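 Skin co-culture (keratinocytes + foreskin fibroblasts), human primary; 24 h post-dose; uPA by ELISA; gain/loss fit vs DMSO baseline.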

Read-out in a further test: CD40, CD40 (gene 958)
Put plainly: BSK_LPS_CD40: BioMAP Diversity Plus: LPS Assay for CD40 Biomarker Activity (AID 2283076). Conditions: primary human HUVEC with PBMC; actives raise or lower the signal. Summed up:
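Primary human umbilical vein endothelial cells co-cultured with peripheral blood mononuclear cells, LPS-stimulated, were dosed with chemical and read 24 h later. CD40 levels were measured by ELISA and fitted bidirectionally against DMSO as negative control and baseline.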

Read-out in test [11]: Interleukin-8 (IL8), CXCL8 (gene 3576)
Put plainly: BSK_LPS_IL8: BioMAP Diversity Plus: LPS Assay for Interleukin-8 (IL8) Biomarker Activity (AID 2283078). Conditions: primary human HUVEC with PBMC; actives raise or lower the signal. An outline of the steps:
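Human umbilical vein endothelial cells co-cultured with PBMC were stimulated with LPS; IL-8 levels were measured by ELISA 24 h after chemical dosing. Activity was fitted bidirectionally against DMSO as negative control and baseline.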

Test [12] in a line: BSK_LPS_SRB: Viability Assessment in the BioMAP Diversity Plus: LPS Assay (AID 2283079).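 Further: total protein by sulforhodamine B absorbance as a cytotoxicity measure; measured one day after compound addition.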 Particulars: primary human HUVEC with PBMC. An outline of the steps:
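Human umbilical vein endothelial cells co-cultured with PBMC (LPS system) were dosed for 24 h. Total protein was stained with 0.1% sulforhodamine B after 10% TCA fixation, read at 560 nm, and fitted bidirectionally against DMSO baseline.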

Read-out in test [13]: Interleukin-1 alpha (IL1a), IL1A (gene 3552)
Put plainly: BSK_LPS_IL1a: BioMAP Diversity Plus: LPS Assay for Interleukin-1 alpha (IL1a) Biomarker Activity (AID 2283080). Conditions: primary human HUVEC with PBMC; actives raise or lower the signal. An outline of the steps: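 Human umbilical vein endothelial cells co-cultured with peripheral blood mononuclear cells were LPS-stimulated and exposed to test chemicals for 24 h. IL-1 alpha was quantified by ELISA, with bidirectional curve fitting against DMSO as the negative control and baseline.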

Read-out in test [14]: Monocyte Chemoattractant Protein-1 (MCP1), CCL2 (gene 6347)
Put plainly: BSK_LPS_MCP1: BioMAP Diversity Plus: LPS Assay for Monocyte Chemoattractant Protein-1 (MCP1) Biomarker Activity (AID 2283081).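 On AC50: co-culture stimulated with LPS; secreted MCP-1 protein quantified by ELISA in culture supernatant.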 Particulars: primary human HUVEC with PBMC; actives raise or lower the signal. Summed up:
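HUVEC plus PBMC co-culture (human primary cells, LPS system) exposed to test chemical for 24 h; MCP-1 measured by ELISA. Bidirectional curve fitting against DMSO baseline; parallel SRB total-protein staining flags overt cytotoxicity.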

A short description of test [15]: BSK_KF3CT_SRB: Viability Assessment in the BioMAP Diversity Plus: KF3CT Assay (AID 2283069).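 Further: read 24 h after compound addition.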 Conditions: primary human keratinocytes with fibroblasts. An outline of the steps:
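SRB read-out at 560 nm (0.1% stain, TCA-fixed cells) gauges overt cytotoxicity in a human skin keratinocyte–fibroblast co-culture 24 h post-dosing. Signal change was fitted bidirectionally relative to DMSO control.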

Read-out in test [16]: TIMP metallopeptidase inhibitor 2 (TIMP2), TIMP2 (gene 7077)
The test is described as follows: BSK_KF3CT_TIMP2: BioMAP Diversity Plus: KF3CT Assay for TIMP metallopeptidase inhibitor 2 (TIMP2) Biomarker Activity (AID 2283071). Conditions: primary human keratinocytes with fibroblasts; actives raise or lower the signal. Summed up:
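TIMP-2 measured by ELISA at 24 h in human keratinocyte/fibroblast primary co-cultures exposed to chemicals. Both increases and decreases were fitted against DMSO. Parallel cultures were stained with SRB for total protein as an overt-cytotoxicity check.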

Read-out in test [17]: Matrix Metallopeptidase 9 (MMP9), MMP9 (gene 4318)
The test is described as follows: BSK_KF3CT_MMP9: BioMAP Diversity Plus: KF3CT Assay for Matrix Metallopeptidase 9 (MMP9) Biomarker Activity (AID 2283074).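 On AC50: MMP9 protein level quantified by ELISA in the co-culture.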 Conditions: primary human keratinocytes with fibroblasts; actives raise or lower the signal. Summed up:
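ELISA read-out of MMP-9 at 24 h post-dosing in a co-culture of human skin keratinocytes and foreskin fibroblasts. Gain or loss of signal was fitted in both directions against DMSO.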

Read-out in test [18]: E-selectin (Homo sapiens) (UniProt P16581)
Put plainly: BSK_LPS_Eselectin: BioMAP Diversity Plus: LPS Assay for Eselectin Biomarker Activity (AID 2283077). Particulars: primary human HUVEC with PBMC; actives raise or lower the signal. An outline of the steps: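 Human umbilical vein endothelial cells co-cultured with peripheral blood mononuclear cells under LPS stimulation; E-selectin measured by ELISA 24 h after chemical dosing. Activity fitted bidirectionally against DMSO as negative control and baseline.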

Read-out in test [19]: Interferon-gamma inducible Protein 10 (IP10), CXCL10 (gene 3627)
Put plainly: BSK_KF3CT_IP10: BioMAP Diversity Plus: KF3CT Assay for Interferon-gamma inducible Protein 10 (IP10) Biomarker Activity (AID 2283068). Conditions: primary human keratinocytes with fibroblasts; actives raise or lower the signal. Summed up:
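In a primary skin co-culture of keratinocytes and fibroblasts, IP-10 is quantified by ELISA at 24 h after dosing. SRB staining of parallel wells monitors overt toxicity. Curves are fitted both directions against DMSO.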

E-selectin (Homo sapiens), sequence (P16581 whole entry, looked up): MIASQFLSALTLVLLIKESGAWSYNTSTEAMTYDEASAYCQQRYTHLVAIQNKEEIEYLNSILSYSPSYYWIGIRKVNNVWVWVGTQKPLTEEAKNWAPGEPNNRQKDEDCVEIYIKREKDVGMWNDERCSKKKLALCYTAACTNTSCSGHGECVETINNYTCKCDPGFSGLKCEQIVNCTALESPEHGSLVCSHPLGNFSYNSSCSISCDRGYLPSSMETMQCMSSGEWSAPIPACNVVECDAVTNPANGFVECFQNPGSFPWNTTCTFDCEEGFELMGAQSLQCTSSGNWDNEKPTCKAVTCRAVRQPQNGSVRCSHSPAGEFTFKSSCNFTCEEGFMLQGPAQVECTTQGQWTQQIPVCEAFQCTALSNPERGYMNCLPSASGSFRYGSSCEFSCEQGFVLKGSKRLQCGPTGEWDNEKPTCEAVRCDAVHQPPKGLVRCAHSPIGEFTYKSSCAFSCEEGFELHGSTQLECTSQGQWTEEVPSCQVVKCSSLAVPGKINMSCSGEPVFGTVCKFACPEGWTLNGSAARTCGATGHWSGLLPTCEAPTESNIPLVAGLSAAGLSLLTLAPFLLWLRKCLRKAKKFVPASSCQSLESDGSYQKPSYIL

The AC50 is the concentration at which the activity in the assay is half-maximal. Consider `CN(C)c1ccc(Cc2ccc(N(C)C)cc2)cc1`, for which the result in test [1], in test [2], in test [4], in test [5], in test [6] and in [7] was inactive. Also, the outcome in [8] was “inactive”; in [9] it was “inactive”; in [10], “inactive”; with CD40, CD40 (gene 958) it was “inactive”; in test [12], “inactive”; in test [13] it was “inactive”. Also, in test [14], the outcome was inactive. Also, the concentration at half-maximal activity (AC50) in test [3] and in test [11] was 20 µM (active) each time.

Regarding `Nc1ccc(Nc2ccccc2)cc1`, the outcome in [1], in test [2], in [3], in [5], in test [6] and in test [15] was inactive. The result in test [7], in test [16], in [8], in test [9], in [10] and in test [12] was inactive. The AC50 was 5.54 µM (active) in [4]; 3.97 µM (active) in test [17]; 3.97 µM (active) with CD40, CD40 (gene 958); 12.9 µM (active) in test [18]; 11.2 µM (active) in test [11]; 8.02 µM (active) in test [14].

As for `CCCCC(CC)COC(=O)CCCCCCCCC(=O)OCC(CC)CCCC` (stereo unspecified), the result in test [1], in [2], in [3], in test [4], in [5] and in test [6] was inactive. The outcome in [7] is “inactive”; in [8] it was “inactive”; in test [17], “inactive”; in test [10] it was “inactive”; with CD40, CD40 (gene 958) it was “inactive”; in [11], “inactive”. Besides, the result in test [12], in [13] and in test [14] was inactive. The AC50 in [9] was 3.97 µM (active).

On to `Cc1ccc(S(=O)(=O)O)cc1C`, for which the result in test [1], in test [2], in test [3], in [4], in test [5] and in [6] was inactive. Moreover, the outcome in [19] is “inactive”; in test [7], “inactive”; in test [8], “inactive”; in test [9], “inactive”; in test [10] it was “inactive”; in the test with CD40, CD40 (gene 958), “inactive”. Besides, the outcome in test [11], in test [12], in test [13] and in test [14] was inactive.

Turning to `COCCOCCOCCOC`, the result in test [1], in [2], in test [3], in [4], in [5] and in test [6] was inactive. For the same compound, the result in [19], in test [15], in test [7], in test [16], in [8] and in [9] was inactive. The outcome in [10] was “inactive”; with CD40, CD40 (gene 958) it was “inactive”; in test [11], “inactive”; in [12] it was “inactive”; in test [13], “inactive”; in test [14] it was “inactive”.

Take `O=C(NS(=O)(=O)/C=C/c1ccccc1)c1ccc(F)cc1Cl`: the result in test [1], in [2], in test [3], in test [4], in test [5] and in test [6] was inactive. Further, the outcome in test [7] was “inactive”; in [8], “inactive”; in test [9] it was “inactive”; in test [10], “inactive”; with CD40, CD40 (gene 958), “inactive”; in [11], “inactive”. Moreover, the result in test [12], in test [13] and in test [14] was inactive.

For the compound `CC(C)CCCCCCOC(=O)c1ccc(C(=O)OCCCCCCC(C)C)c(C(=O)OCCCCCCC(C)C)c1`, the result in test [1], in [2], in test [3], in test [4], in test [5] and in test [6] was inactive. For the same compound, the outcome in [19], in [15], in test [7], in [8], in test [9] and in test [17] was inactive. In addition, the outcome was “inactive” in [10]; “inactive” with CD40, CD40 (gene 958); “inactive” in test [11]; “inactive” in [12]; “inactive” in test [13]; “inactive” in [14].
